PubChem BioAssay AID1159580 (chemical genetic matrix, 2015)
The campaign covered roughly 5,500 compounds. About 2,000 (36%) were called active. Not shown: some 18% with an inconclusive outcome. Rule as the data show it: active = normalized growth mostly below about 0.91 (no sharp cut-off); inconclusive = no clear call, values can overlap the other calls; inactive = mostly above about 0.92. Some of the results follow.

Assay: chemical genetic growth profiling, strain panel (AID 1159580);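 also: tested at 20 µM; growth read once vehicle control cultures reached saturation at 30 °C; 1 = growth at the plate median or of vehicle wells; lower values mean less growth of the strain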
Settings: growth OD

Measured: normalized growth

COC(=O)/C(=C1\OC(=O)C(c2ccccc2)=C1O)c1ccccc1
active: S. cerevisiae deletion strains, locus YLR113W, strain HOG1, hits give low values 0.827
inactive: S. cerevisiae deletion strains, locus YJL187C, strain SWE1, hits give low values 0.98 | S. cerevisiae deletion strains, locus YJR043C, strain POL32, hits give low values 1.02 | S. cerevisiae deletion strains, locus YJR066W, strain TOR1, hits give low values 0.902 | S. cerevisiae deletion strains, locus YKL009W, strain mrt4, hits give low values 1.01 | S. cerevisiae deletion strains, locus YKL068W, hits give low values 0.965 | S. cerevisiae deletion strains, locus YKL085W, strain MDH1 (second series), hits give low values 0.965 | S. cerevisiae deletion strains, locus YKL085W, strain MDH1, hits give low values 0.965 | S. cerevisiae deletion strains, locus YKL160W, strain elf1, hits give low values 0.969 | S. cerevisiae deletion strains, locus YKR001C, strain vps1, hits give low values 1.03 | S. cerevisiae deletion strains, locus YKR026C, strain gcn3, hits give low values 0.935 | S. cerevisiae deletion strains, locus YKR091W, strain srl3, hits give low values 0.965 | S. cerevisiae deletion strains, locus YLL001W, strain dnm1, hits give low values 0.97 | S. cerevisiae deletion strains, locus YLL026W, hits give low values 0.974 | S. cerevisiae deletion strains, locus YLL041C, strain sdh2, hits give low values 0.956 | S. cerevisiae deletion strains, locus YLR027C, strain aat2, hits give low values 0.969 | S. cerevisiae deletion strains, locus YLR039C, strain RIC1, hits give low values 1.03 | S. cerevisiae deletion strains, locus YLR058C, strain SHM2, hits give low values 1.01 | S. cerevisiae deletion strains, locus YLR102C, strain apc9, hits give low values 0.988 | S. cerevisiae deletion strains, locus YLR221C, strain rsa3, hits give low values 0.981 | S. cerevisiae deletion strains, locus YLR258W, strain gsy2, hits give low values 0.985 | S. cerevisiae deletion strains, locus YLR262C, strain YPT6 (second series), hits give low values 0.915 | S. cerevisiae deletion strains, locus YLR262C, strain YPT6, hits give low values 1 | S. cerevisiae deletion strains, locus YLR268W, strain sec22, hits give low values 1.03 | S. cerevisiae deletion strains, locus YLR320W, strain mms22, hits give low values 0.981 | S. cerevisiae deletion strains, locus YLR330W, strain CHS5, hits give low values 0.996 | S. cerevisiae deletion strains, locus YLR342W, strain FKS1 (second series), hits give low values 1 | S. cerevisiae deletion strains, locus YLR342W, strain FKS1, hits give low values 0.976 | S. cerevisiae deletion strains, locus YLR357W, strain rsc2, hits give low values 1.01 | S. cerevisiae deletion strains, locus YLR370C, strain arc18, hits give low values 0.97 | S. cerevisiae deletion strains, locus YLR371W, strain rom2, hits give low values 1 | S. cerevisiae deletion strains, locus YLR384C, strain iki3, hits give low values 0.982 | S. cerevisiae deletion strains, locus YLR418C, strain cdc73, hits give low values 0.996 | S. cerevisiae deletion strains, locus YML016C, strain PPZ1, hits give low values 1.01 | S. cerevisiae deletion strains, locus YML032C, strain rad52, hits give low values 0.987 | S. cerevisiae deletion strains, locus YML120C, strain ndi1, hits give low values 0.985 | S. cerevisiae deletion strains, locus YML124C, strain tub3, hits give low values 0.993 | S. cerevisiae deletion strains, locus YMR058W, strain fet3, hits give low values 0.981 | S. cerevisiae deletion strains, locus YMR078C, strain ctf18, hits give low values 1 | S. cerevisiae deletion strains, locus YMR125W, strain sto1, hits give low values 0.982 | S. cerevisiae deletion strains, locus YMR129W, hits give low values 0.965 | S. cerevisiae deletion strains, locus YMR205C, strain PFK2, hits give low values 0.965 | S. cerevisiae deletion strains, locus YMR223W, strain ubp8, hits give low values 0.98 | S. cerevisiae deletion strains, locus YMR231W, strain pep5, hits give low values 0.98 | S. cerevisiae deletion strains, locus YMR307W, strain GAS1, hits give low values 1.1 | S. cerevisiae deletion strains, locus YNL067W, strain RPL9B, hits give low values 1.03 | S. cerevisiae deletion strains, locus YNL071W, strain lat1, hits give low values 0.98 | S. cerevisiae deletion strains, locus YNL128W, strain TEP1, hits give low values 1.02 | S. cerevisiae deletion strains, locus YNL183C, strain NPR1, hits give low values 0.899 | S. cerevisiae deletion strains, locus YNL209W, strain ssb2, hits give low values 0.967 | S. cerevisiae deletion strains, locus YNL233W, strain BNI4, hits give low values 1.02 | S. cerevisiae deletion strains, locus YNL248C, strain rpa49, hits give low values 0.985 | S. cerevisiae deletion strains, locus YNL250W, strain rad50, hits give low values 0.998 | S. cerevisiae deletion strains, locus YNL271C, strain bni1, hits give low values 0.986 | S. cerevisiae deletion strains, locus YNL298W, strain CLA4, hits give low values 0.982 | S. cerevisiae deletion strains, locus YNL307C, strain MCK1, hits give low values 0.988 | S. cerevisiae deletion strains, locus YNL322C, strain KRE1 (second series), hits give low values 0.953 | S. cerevisiae deletion strains, locus YNR049C, strain mso1, hits give low values 0.959 | S. cerevisiae deletion strains, locus YNR052C, strain pop2, hits give low values 1.01 | S. cerevisiae deletion strains, locus YOL006C, strain TOP1, hits give low values 1.17 | S. cerevisiae deletion strains, locus YOL012C, strain htz1 0.689 | S. cerevisiae deletion strains, locus YOL147C, strain pex11, hits give low values 0.99 | S. cerevisiae deletion strains, locus YOR001W, strain rrp6, hits give low values 0.974 | S. cerevisiae deletion strains, locus YOR061W, strain CKA2, hits give low values 0.999 | S. cerevisiae deletion strains, locus YOR069W, strain VPS5, hits give low values 0.995 | S. cerevisiae deletion strains, locus YOR070C, strain gyp1, hits give low values 0.976 | S. cerevisiae deletion strains, locus YOR080W, strain dia2, hits give low values 0.982 | S. cerevisiae deletion strains, locus YOR083W, strain WHI5, hits give low values 0.968 | S. cerevisiae deletion strains, locus YOR106W, strain vam3, hits give low values 1.01 | S. cerevisiae deletion strains, locus YOR136W, strain idh2, hits give low values 1 | S. cerevisiae deletion strains, locus YOR144C, strain elg1, hits give low values 0.984 | S. cerevisiae deletion strains, locus YOR184W, strain ser1, hits give low values 1.01 | S. cerevisiae deletion strains, locus YOR231W, strain MKK1, hits give low values 0.903 | S. cerevisiae deletion strains, locus YOR265W, strain rbl2, hits give low values 0.961 | S. cerevisiae deletion strains, locus YOR270C, strain vph1, hits give low values 0.974 | S. cerevisiae deletion strains, locus YOR290C, strain snf2, hits give low values 0.948 | S. cerevisiae deletion strains, locus YOR316C, strain cot1, hits give low values 0.981 | S. cerevisiae deletion strains, locus YPL051W, strain arl3, hits give low values 0.983 | S. cerevisiae deletion strains, locus YPL055C, strain LGE1, hits give low values 1.05 | S. cerevisiae deletion strains, locus YPL078C, strain atp4, hits give low values 0.972 | S. cerevisiae deletion strains, locus YPL106C, strain sse1, hits give low values 0.966 | S. cerevisiae deletion strains, locus YPL240C, strain hsp82, hits give low values 0.956 | S. cerevisiae deletion strains, locus YPL241C, strain CIN2, hits give low values 0.989 | S. cerevisiae deletion strains, locus YPL256C, strain CLN2, hits give low values 0.865 | S. cerevisiae deletion strains, locus YPR119W, strain clb2, hits give low values 0.99 | S. cerevisiae deletion strains, locus YPR141C, strain kar3, hits give low values 0.965 | S. cerevisiae deletion strains, locus YPR163C, strain tif3, hits give low values 0.997 | S. cerevisiae deletion strains, locus YPR167C, strain met16, hits give low values 0.983 | S. cerevisiae deletion strains, strain wtn01, hits give low values 1.01 | S. cerevisiae strains, strain wild type, hits give low values 0.992
